Screening results as filed in PubChem BioAssay.
Hits are enriched below; roughly 10% of the tested compounds scored in any of these assays.
Pf growth 48h = P. falciparum growth inhibition at 48 hours (one generation); P. falciparum luciferase growth in erythrocytes, 48 h; Potency, µM (doses to about 28.7 µM), for the others: at the top dose activity change, negative = inhibition, hits mostly inhibitors; AID 504832; 310,000 compounds, 5.9% hits; also: % is scaled to controls: 0 for no effect and ±100 for the full control effect
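Parasite viability was followed by luminescence of a genomically integrated firefly luciferase. Cultures held 0.1% parasitemia at 2% hematocrit (final), incubated under 5% CO2 at 37 C.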
SARS PLpro yeast = SARS-CoV PLP inhibition in yeast | 330,000 compounds, 0.19% hits | AID 485353 | S. cerevisiae expressing SARS-CoV PLpro, growth rescue | Potency, µM (top dose mostly 32.9 µM), for inactives: at the top dose activity, positive = growth rescue, hits mostly activators; calls by dose curve; also: 0% is about no effect; nearly all actives have a fitted effect of over 55% in size
Pf growth 96h = P. falciparum growth inhibition at 96 hour, primary screen for plastid delayed-death inhibitors; Potency, µM (series often up to 28.7 µM), without a hit: at the top dose activity change, negative = inhibition, usual class: inhibitors; P. falciparum luciferase reporter growth, 96 h; 320,000 compounds, 6.9% hits; AID 504834; also: % is scaled to controls: 0 for no effect and ±100 for the full control effect
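Plates of compound plus infected erythrocytes (2% hematocrit, 0.05% parasitemia final) incubate 96 hours, 37 C, 5% CO2. Detection reagent added; reduced luminescence from the parasites' luciferase reporter flags inhibition.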
NS1 inh = blocks influenza NS1 protein function; Potency, µM (top dose mostly 46.1 µM), without a hit: at the top dose activity, positive = more growth; 270,000 compounds, 0.4% hits; AID 2326; calls by dose curve; also: actives are rising curves; nearly all actives have a fitted effect of over 50% in size
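OD600 was taken as the measure of yeast growth restored by compound in an NS1-expressing S. cerevisiae strain. Cells had been washed out of glucose medium and diluted 1:100 into galactose -URA medium, pH 6.0.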
* = called active by the depositor; ? = inconclusive; . = no result shown; [ ] = another dose, or the depositor's remark. Unless noted, calls follow the shape of the dose curve; as a rule, active = well fitted inhibition curve with a large enough effect; inconclusive = small, poorly fitted or top-dose-only effect, or another doubt; inactive = no such curve, though single readings can be large or run the other way. Potency is read from the fitted curve at half-maximal effect.

SMILES | Pf growth 48h | SARS PLpro yeast | Pf growth 96h | NS1 inh
COc1cc(-c2c(C#N)c(N)nc3c2CCCC3)ccc1O | -37% | 5% | . | -1%
O=C(C1=NN[C@@H]2C(=O)N(Cc3ccccc3)C(=O)[C@H]12)c1ccc([N+](=O)[O-])cc1 | 6% | 0% | ? | 6%
c1ccc(-c2nnc(C(c3ccccc3)c3ccccc3)o2)cc1 | ? | 9% | 7.4µM* | -2%
CC(=O)c1ccc(S(=O)(=O)NCCC(=O)OCC(=O)N2CCCC2=O)cc1 | 39% | 4% | 20% | .
NCC(=O)Nc1ccc(Cl)cc1C(=O)c1ccc[nH]1 | ? | 0% | 5.2µM* | 0%
COC(=O)C1C(O)=C(C(C)=Nc2cccc3ccccc23)C(=O)CC1(C)C (configuration not stated) | -11% | -1% | -3% | 1%
O=C(Cn1c(NCCCO)nc2ccccc21)c1ccc(Br)cc1 | . | -3% | -27% | -6%
c1ccc(C2[C@H]3CN(Cc4cccnc4)[C@H](c4ccccc4)C34CC2(c2ccccc2)C4)cc1 (some centres not stated) | 4.1µM* | -20% | 3.3µM* | -42%
CCCN1C(=O)c2cc(C(=O)NC3CCCC3)ccc2C1O (configuration not stated) | . | 2% | ? | 0%
CCOC(=O)c1[nH]ncc1CN1CCCC(C(=O)c2ccc(SC)cc2)C1 (configuration not stated) | ? | -1% | ? | 7%
CC(=O)Nc1nc2cc([N+](=O)[O-])ccc2s1 | 32% | 0% | 3% | .
O=C(Nc1ccc(NC(=O)c2ccccc2Cl)nc1)c1ccco1 | -22% | -2% | 10% | -36%
COc1cccc(NC(=O)C(=O)c2cn(CC(=O)N3CCCC3)c3ccccc23)c1 | 4% | 17% | 10µM* | 25%
COC(=O)c1cc2occc2n1Cc1nc(-c2ccc(Cl)cc2)oc1C | -14% | 2% | 41% | -8%
Cc1nn(C2CCOC(C)(C)C2)c2c1C(c1ccc3c(c1)OCO3)SCC(=O)N2 (configuration not stated) | ? | -8% | 9.3µM* | 9%
Cc1[nH]c(N=Nc2ccccc2)nc1N=Nc1ccccc1 | 3.7µM* | -7% | 9.3µM* | -56%
Cc1oc(-c2ccccc2Cl)nc1CN1CCCC1c1ccc(F)cc1 (configuration not stated) | ? | 0% | 6.6µM* | -2%
COc1cc(-c2nc(-c3ccccc3)c(-c3cccs3)[nH]2)cc(OC)c1O | . | -6% | 1.9µM* | 18%
CCc1ccc2c(c1)C(=O)c1ccccc1C2=O | 257% | 0% | -21% | 4%
CCc1ccc(Nc2nnc(SCc3cc(=O)n4ccsc4n3)s2)cc1 | -4% | -6% | . | -6%
COc1ccc(N(Cc2cc3ccccc3[nH]c2=O)S(=O)(=O)c2ccc(OC)cc2)cc1 | -25% | 4% | ? | 4%
COc1ccc(N(Cc2cc3cc(OC)ccc3[nH]c2=O)S(=O)(=O)c2ccc(NC(C)=O)cc2)cc1 | 2.3µM* | -10% | 9.3µM* | -1%
O=C(c1nc2ccccn2c1CN1CCC(Cc2ccccc2)CC1)N1CCCC1 | 10µM* | 0% | -2% | 2%
O=C([C@H](Cc1ccccc1)NS(=O)(=O)c1ccc(Cl)cc1)N1CC[C@@]2(O)CCCC[C@H]2C1 | 13µM* | 3% | ? | 7%
COc1ccc(C(c2nnnn2Cc2cccs2)N2CCN(c3ccc(F)cc3)CC2)cc1OC (configuration not stated) | 5.9µM* | 0% | 13µM* | -5%
SMILES | Pf growth 48h | SARS PLpro yeast | Pf growth 96h | NS1 inh
Fc1cc(Br)ccc1COc1ccc(-c2nnco2)cc1 | 84% | 1% | 83% | 1%
Clc1ccc2c(c1)C(c1ccccc1Cl)=NCc1nnc(N3CCN(CCOc4ccccc4)CC3)n1-2 | ? | -4% | 9.3µM* | -56%
O=C(CN(C(=O)CCC(=O)Nc1nccs1)c1ccccc1F)NCc1ccc(F)cc1 | -4% | 1% | ? | 1%
CCCC1O[C@@H]2C[C@H]3[C@@H]4CCC5=CC(=O)C=C[C@]5(C)[C@H]4[C@@H](O)C[C@]3(C)[C@]2(C(=O)CO)O1 (some centres not stated) | 4.1µM* | 3% | 2.3µM* | -10%
COc1ccc(C2CC(C(F)(F)F)n3nc(CO)c(Cl)c3N2)cc1OC (configuration not stated) | 1% | 1% | 7.4µM* | 0%
NC(=O)c1ccsc1NC(=O)COC(=O)CCOc1ccccc1 | 5% | -3% | 56% | -3%
C=CCn1c(C)nnc1SCC(=O)Nc1cc(S(=O)(=O)N2CCCC2)ccc1Cl | -11% | -1% | -11% | .
Cc1ccc(NC(=O)CNc2cccc(S(=O)(=O)N3CCCCC3)c2)cc1F | ? | 1% | ? | .
CC(=O)N1N=C(c2c(O)n(C)c(=O)n(C)c2=O)CC1c1ccccc1 (configuration not stated) | 3.7µM* | 1% | 2.6µM* | 3%
Cc1sc(NC(=O)c2ccco2)c(C(c2cccnc2)N2CCN(c3ccc(F)cc3)CC2)c1C (configuration not stated) | 2.1µM* | -17% | ? | -68%
O=C(Nc1ccc(-c2noc(-c3ccccc3F)n2)cc1)c1cccs1 | 16% | 4% | 9.3µM* | -8%
CS(=O)(=O)c1ccc(C(=O)NCCN2C(=O)S/C(=C\c3cccnc3)C2=O)cc1[N+](=O)[O-] | 5.2µM* | 1% | ? | 6%
COc1cc(O)c(C(CCN2CCCCC2)c2ccc(N(C)C)cc2)c(OC)c1 (configuration not stated) | 1.3µM* | -3% | 0.83µM* | -3%
CC(=O)c1cccc(S(=O)(=O)N2CCC(C(=O)N(C)Cc3ccc(Cl)s3)CC2)c1 | ? | 1% | ? | .
CC(C)(C)OC(=O)NCCCC[C@H](NC(=O)c1[nH]cnc1C(=O)Nc1ccccc1)C(=O)OC(C)(C)C | 4.7µM* | 2% | 5.2µM* | 3%
COc1ccc([N+](=O)[O-])cc1NCC(=O)Nc1cccc(S(=O)(=O)N2CCCC2)c1 | 5.2µM* | -3% | ? | .
CC(=O)N1N=C(c2ccco2)CC1c1ccc(C)cc1 (configuration not stated) | 11% | 4% | 26% | 20%
COc1ccc(O)c(CN2CCC(n3nccc3NC(=O)CCOc3ccccc3)CC2)c1 | 13µM* | 1% | ? | 2%
CC(C)N(CC#CC(O)(c1ccccc1)c1ccccc1)CCO | -11% | 6% | 2.3µM* | 3%
COC(=O)C1=C(c2c(C)noc2C)C[C@@H]2CC[C@H]1N2C(=O)N1CCOCC1 | 75% | -5% | 6% | .
CC(CNS(=O)(=O)c1ccc(Cl)cc1)n1cncn1 (configuration not stated) | 9% | 2% | 33% | -8%
OC1c2cc(Br)ccc2N=C2CCCN21 (configuration not stated) | 8.3µM* | 0% | 10µM* | -1%
NNC(=O)c1cc(C23CC4CC(CC(C4)C2)C3)[nH]n1 | -7% | 2% | ? | 23%
